# Reference: the supplement of paper PMC10849652
# Of roughly 8,800 targets only a part is listed; those with a hit were picked by preference. About 0.5% of all pairs of compound and target were hits. Unmarked numbers belong to inactive results.
# Compound: NCC(=O)Nc1ccc(-n2nc(C(F)(F)F)cc2-c2ccc3c(ccc4ccccc43)c2)cc1
# Assay: log2 fold change, soluble protein after heating vs DMSO (PISA); higher = thermal stabilisation; K562 lysate, 10 uM; active = over 0.2 and 3.5 SD of the protein, either way, in both replicates (recomputed)
# Outline: (§1)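 Pellets of K562 cells were dounce-homogenised in PBS pH 7.4 with 1 mM MgCl2, and the crude extract was held at 1 mg/mL protein for a 30 min treatment with 10 μM compound. Aliquots were heated for 3 min over 48°C-58°C and pooled before NP-40 was added to 0.5% at 4°C. The supernatant from 21,000xg for 90 min was quantified by TMTpro 16plex LC-MS/MS with channel sums equalised. Values are reported from duplicates as log-two fold change in thermal stability relative to solvent controls.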
# UniProt O14617, sequence (O14617 whole entry, looked up): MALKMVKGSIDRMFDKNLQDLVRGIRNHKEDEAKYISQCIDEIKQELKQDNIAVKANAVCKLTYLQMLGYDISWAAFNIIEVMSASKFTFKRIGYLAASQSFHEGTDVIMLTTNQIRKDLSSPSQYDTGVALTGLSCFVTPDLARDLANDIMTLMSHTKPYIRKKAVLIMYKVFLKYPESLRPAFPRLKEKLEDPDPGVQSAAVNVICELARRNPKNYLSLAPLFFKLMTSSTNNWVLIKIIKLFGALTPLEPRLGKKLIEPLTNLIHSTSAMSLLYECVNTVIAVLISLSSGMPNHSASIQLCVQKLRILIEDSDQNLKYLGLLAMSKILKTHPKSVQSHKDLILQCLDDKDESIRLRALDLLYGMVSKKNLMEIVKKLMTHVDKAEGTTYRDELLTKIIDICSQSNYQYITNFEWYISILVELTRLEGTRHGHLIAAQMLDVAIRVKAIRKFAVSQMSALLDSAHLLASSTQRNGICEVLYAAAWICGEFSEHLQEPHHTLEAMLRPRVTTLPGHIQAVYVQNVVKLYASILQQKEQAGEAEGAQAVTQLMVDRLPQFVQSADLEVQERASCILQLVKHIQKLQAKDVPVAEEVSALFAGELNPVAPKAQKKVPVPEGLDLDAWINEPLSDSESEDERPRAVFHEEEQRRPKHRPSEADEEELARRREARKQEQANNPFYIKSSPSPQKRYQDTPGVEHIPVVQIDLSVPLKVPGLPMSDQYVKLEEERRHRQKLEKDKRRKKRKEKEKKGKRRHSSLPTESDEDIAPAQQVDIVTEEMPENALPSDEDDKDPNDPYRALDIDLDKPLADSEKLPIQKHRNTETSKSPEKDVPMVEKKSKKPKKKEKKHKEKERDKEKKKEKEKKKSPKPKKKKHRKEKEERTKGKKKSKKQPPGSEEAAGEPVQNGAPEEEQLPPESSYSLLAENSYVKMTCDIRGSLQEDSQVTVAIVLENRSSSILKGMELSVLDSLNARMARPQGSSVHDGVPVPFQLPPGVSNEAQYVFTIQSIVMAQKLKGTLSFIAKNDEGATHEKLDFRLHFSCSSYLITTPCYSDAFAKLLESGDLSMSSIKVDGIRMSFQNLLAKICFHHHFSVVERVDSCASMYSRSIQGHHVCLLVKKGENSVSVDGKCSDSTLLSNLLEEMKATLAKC
# UniProt Q9UH62, sequence (Q9UH62 whole entry, looked up): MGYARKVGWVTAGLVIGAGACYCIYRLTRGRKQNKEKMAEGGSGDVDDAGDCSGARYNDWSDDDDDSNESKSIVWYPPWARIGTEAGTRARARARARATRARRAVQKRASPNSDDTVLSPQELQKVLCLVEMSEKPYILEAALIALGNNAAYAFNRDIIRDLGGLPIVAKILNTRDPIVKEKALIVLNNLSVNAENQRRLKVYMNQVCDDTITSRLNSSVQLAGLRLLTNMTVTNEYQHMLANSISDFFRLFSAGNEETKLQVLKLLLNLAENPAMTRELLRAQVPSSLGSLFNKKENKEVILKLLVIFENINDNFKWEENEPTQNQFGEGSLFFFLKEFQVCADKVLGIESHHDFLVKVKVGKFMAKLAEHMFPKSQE
# UniProt O43865, sequence (O43865 whole entry, looked up): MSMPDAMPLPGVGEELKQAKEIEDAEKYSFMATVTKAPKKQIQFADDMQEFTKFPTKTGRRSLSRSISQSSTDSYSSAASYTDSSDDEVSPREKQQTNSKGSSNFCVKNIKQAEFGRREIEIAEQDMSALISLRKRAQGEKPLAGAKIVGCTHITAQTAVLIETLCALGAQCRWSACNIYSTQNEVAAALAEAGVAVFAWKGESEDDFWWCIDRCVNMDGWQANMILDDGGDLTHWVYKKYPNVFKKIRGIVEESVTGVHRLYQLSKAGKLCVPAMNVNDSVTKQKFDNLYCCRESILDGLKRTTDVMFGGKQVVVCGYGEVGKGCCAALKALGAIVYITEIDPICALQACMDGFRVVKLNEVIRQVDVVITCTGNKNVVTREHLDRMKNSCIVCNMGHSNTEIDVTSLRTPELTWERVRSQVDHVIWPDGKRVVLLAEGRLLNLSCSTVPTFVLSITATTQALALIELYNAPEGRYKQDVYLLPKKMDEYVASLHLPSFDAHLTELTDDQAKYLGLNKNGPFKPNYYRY
# UniProt Q9UJX3, sequence (Q9UJX3 whole entry, looked up): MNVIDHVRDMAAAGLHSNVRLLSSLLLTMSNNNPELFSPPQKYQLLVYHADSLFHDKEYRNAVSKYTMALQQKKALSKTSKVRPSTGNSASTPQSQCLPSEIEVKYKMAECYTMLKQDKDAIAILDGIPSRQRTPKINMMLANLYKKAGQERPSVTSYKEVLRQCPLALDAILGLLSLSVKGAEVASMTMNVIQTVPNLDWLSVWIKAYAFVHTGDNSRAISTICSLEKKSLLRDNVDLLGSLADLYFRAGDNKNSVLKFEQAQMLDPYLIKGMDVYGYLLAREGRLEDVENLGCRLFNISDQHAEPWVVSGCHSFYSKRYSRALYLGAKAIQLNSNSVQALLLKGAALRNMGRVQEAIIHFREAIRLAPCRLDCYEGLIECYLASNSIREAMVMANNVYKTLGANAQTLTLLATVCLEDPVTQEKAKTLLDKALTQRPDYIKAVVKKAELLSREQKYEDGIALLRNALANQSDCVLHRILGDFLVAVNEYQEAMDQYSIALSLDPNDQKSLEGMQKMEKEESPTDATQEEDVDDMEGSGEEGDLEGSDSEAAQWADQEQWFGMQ
# UniProt P00352, sequence (P00352 whole entry, looked up): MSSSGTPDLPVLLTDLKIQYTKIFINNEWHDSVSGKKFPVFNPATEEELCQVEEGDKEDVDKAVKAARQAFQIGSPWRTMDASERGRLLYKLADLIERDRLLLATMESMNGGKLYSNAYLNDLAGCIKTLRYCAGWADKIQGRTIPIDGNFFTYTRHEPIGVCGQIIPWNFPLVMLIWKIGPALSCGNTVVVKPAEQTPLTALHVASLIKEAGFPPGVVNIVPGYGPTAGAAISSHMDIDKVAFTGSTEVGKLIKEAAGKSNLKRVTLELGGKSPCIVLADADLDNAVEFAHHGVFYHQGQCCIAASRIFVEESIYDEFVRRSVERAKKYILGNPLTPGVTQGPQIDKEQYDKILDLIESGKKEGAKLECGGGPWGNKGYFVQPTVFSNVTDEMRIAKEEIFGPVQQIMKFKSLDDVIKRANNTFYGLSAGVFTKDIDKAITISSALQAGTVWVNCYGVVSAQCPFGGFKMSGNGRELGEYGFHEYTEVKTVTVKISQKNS
# UniProt Q5T5U3, sequence (Q5T5U3 whole entry, looked up): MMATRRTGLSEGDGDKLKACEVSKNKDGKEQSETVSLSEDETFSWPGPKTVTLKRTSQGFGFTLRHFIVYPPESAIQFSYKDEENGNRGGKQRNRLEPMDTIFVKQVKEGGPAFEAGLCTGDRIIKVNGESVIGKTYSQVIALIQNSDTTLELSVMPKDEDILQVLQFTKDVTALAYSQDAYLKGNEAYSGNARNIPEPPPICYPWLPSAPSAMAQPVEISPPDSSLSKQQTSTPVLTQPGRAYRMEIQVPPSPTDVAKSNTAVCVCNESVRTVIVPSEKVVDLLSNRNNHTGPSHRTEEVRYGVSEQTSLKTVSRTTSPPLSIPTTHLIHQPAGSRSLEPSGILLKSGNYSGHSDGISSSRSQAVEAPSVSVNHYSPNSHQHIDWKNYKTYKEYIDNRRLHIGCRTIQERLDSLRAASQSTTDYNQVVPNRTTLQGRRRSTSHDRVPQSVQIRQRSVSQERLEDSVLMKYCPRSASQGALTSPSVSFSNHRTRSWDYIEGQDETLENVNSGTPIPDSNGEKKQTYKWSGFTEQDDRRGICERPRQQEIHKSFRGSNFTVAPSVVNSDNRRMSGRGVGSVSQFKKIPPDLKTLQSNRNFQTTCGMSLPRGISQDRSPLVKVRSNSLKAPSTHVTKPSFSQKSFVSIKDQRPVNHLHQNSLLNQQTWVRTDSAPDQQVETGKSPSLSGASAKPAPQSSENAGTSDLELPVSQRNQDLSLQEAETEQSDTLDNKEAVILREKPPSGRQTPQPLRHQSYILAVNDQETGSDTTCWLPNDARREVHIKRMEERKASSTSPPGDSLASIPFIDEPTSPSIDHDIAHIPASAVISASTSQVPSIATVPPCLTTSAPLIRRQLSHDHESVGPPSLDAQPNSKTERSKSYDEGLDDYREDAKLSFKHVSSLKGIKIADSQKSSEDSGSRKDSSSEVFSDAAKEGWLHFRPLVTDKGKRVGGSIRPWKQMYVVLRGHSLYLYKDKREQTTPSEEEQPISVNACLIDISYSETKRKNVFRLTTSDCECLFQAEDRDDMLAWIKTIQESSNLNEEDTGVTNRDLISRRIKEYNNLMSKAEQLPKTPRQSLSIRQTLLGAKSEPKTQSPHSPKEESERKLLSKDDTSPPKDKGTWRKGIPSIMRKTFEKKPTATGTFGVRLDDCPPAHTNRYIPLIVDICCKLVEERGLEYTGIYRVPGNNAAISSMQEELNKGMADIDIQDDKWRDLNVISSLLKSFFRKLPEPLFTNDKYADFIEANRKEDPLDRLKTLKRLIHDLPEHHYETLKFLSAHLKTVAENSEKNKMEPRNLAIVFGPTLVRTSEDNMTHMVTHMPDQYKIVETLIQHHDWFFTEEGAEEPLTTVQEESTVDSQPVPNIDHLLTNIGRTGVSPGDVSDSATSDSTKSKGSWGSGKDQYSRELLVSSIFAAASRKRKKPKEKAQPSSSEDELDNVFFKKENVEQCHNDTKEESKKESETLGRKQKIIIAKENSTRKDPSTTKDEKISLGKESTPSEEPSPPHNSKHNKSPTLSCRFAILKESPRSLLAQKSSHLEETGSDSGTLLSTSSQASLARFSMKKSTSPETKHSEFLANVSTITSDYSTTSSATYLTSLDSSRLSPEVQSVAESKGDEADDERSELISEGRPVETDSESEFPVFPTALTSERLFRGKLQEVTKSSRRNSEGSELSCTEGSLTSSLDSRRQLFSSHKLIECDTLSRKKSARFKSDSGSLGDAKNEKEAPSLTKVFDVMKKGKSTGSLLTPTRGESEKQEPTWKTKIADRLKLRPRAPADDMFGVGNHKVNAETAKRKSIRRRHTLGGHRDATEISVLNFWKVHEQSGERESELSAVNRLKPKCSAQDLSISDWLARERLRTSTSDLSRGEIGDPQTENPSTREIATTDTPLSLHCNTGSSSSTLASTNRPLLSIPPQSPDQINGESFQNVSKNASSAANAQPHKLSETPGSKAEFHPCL
row,Target,log2 fold change
1,ACAT1 (UniProt P24752),0.011
2,AMD1 (UniProt P17707),0.071
3,ACLY (UniProt P53396),-0.008
4,ANXA13 isoform 2 (UniProt P27216),-0.084
5,ACOX1 isoform 2 (UniProt Q15067),0.009
6,ANAPC7 (UniProt Q9UJX3),-0.035
7,ARMC6 (UniProt Q6NXE6),-0.011
8,AKT2 (UniProt P31751),-0.021
9,ARHGAP21 (UniProt Q5T5U3),0.021
10,ARL8A (UniProt Q96BM9),0.192
11,ALG13 (UniProt Q9NP73),-0.027
12,ARHGAP25 isoform 4 (UniProt P42331),0.027
13,ABCC5 (UniProt O15440),0.025
14,ACYP2 (UniProt P14621),0.066
15,ACACB (UniProt O00763),-0.026
16,ALG8 (UniProt Q9BVK2),-0.022
17,ARMCX3 (UniProt Q9UH62),0.042

row,Target,log2 fold change
1,ASB6 (UniProt Q9NWX5),0.116
2,ABCA3 (UniProt Q99758),-0.157
3,AK1 (UniProt P00568),0.005
4,ADK (UniProt P55263),-0.049
5,AHCYL1 (UniProt O43865),0.021
6,ACIN1 isoform 5 (UniProt Q9UKV3),0.035
7,ANKRD10 (UniProt Q9NXR5),0
8,ADD1 isoform 3 (UniProt P35611),-0.024
9,APEX1 (UniProt P27695),0.007
10,ACTG1 (UniProt I3L4N8),-0.131
11,ALDH1A1 (UniProt P00352),-0.038
12,ARL15 (UniProt Q9NXU5),0.007
13,ARL13B (UniProt Q3SXY8),0.01
14,AP3D1 isoform 5 (UniProt O14617),-0.001
15,AFF4 (UniProt Q9UHB7),-0.119
16,AP3D1 isoform 2 (UniProt O14617),0.179
17,ACACA isoform 4 (UniProt Q13085),-0.003

# Compound: O=C(CCCCCCC(=O)Nc1ccccc1)NO [vorinostat]
# Assay: as above
# Outline: as §1
row,Target,log2 fold change
1,ACAT1 (UniProt P24752),-1.05 (active)
2,AMD1 (UniProt P17707),-0.076
3,ACLY (UniProt P53396),-0.029
4,ANXA13 isoform 2 (UniProt P27216),0.004
5,ACOX1 isoform 2 (UniProt Q15067),0.09
6,ANAPC7 (UniProt Q9UJX3),-0.218 (active)
7,ARMC6 (UniProt Q6NXE6),-0.422 (active)
8,AKT2 (UniProt P31751),-0.175
9,ARHGAP21 (UniProt Q5T5U3),-0.364 (active)
10,ARL8A (UniProt Q96BM9),0.234
11,ALG13 (UniProt Q9NP73),-0.339 (active)
12,ARHGAP25 isoform 4 (UniProt P42331),-0.377 (active)
13,ABCC5 (UniProt O15440),0.042
14,ACYP2 (UniProt P14621),0.147
15,ACACB (UniProt O00763),-0.438 (active)
16,ALG8 (UniProt Q9BVK2),-0.05
17,ARMCX3 (UniProt Q9UH62),-0.279 (active)

row,Target,log2 fold change
1,ASB6 (UniProt Q9NWX5),-0.005
2,ABCA3 (UniProt Q99758),0.087
3,AK1 (UniProt P00568),0.075
4,ADK (UniProt P55263),-0.052
5,AHCYL1 (UniProt O43865),-0.287 (active)
6,ACIN1 isoform 5 (UniProt Q9UKV3),0.007
7,ANKRD10 (UniProt Q9NXR5),-0.589 (active)
8,ADD1 isoform 3 (UniProt P35611),0.048
9,APEX1 (UniProt P27695),-0.15
10,ACTG1 (UniProt I3L4N8),0.358
11,ALDH1A1 (UniProt P00352),0.116
12,ARL15 (UniProt Q9NXU5),-0.109
13,ARL13B (UniProt Q3SXY8),-0.186
14,AP3D1 isoform 5 (UniProt O14617),-0.015
15,AFF4 (UniProt Q9UHB7),0.078
16,AP3D1 isoform 2 (UniProt O14617),-0.738 (active)
17,ACACA isoform 4 (UniProt Q13085),-0.449 (active)
